Source: PubChem BioAssay AID1159580 (chemical genetic matrix, 2015)
Values joined by “and” are separate entries in the source; they are usually repeats but may differ in a detail not shown here. Equal entries are not always repeated. Screen size: about 5,500 compounds; about 2,000 (36%) were called active. Another 18% or so got no clear call; they are omitted. Cut-off read from the data, not from the text of the source: active = normalized growth mostly below about 0.91 (no sharp cut-off); inconclusive = no clear call, values can overlap the other calls; inactive = mostly above about 0.92. This is one part of the list.

Test: chemical genetic growth profiling, strain panel (AID 1159580);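 note: tested at 20 µM; growth read once vehicle control cultures reached saturation at 30 °C; 1 = growth at the plate median or of vehicle wells; lower values mean less growth of the strain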
Conditions: S. cerevisiae deletion strains, growth OD

Measured: normalized growth

CN(C)CCC(c1ccc(Br)cc1)c1ccccn1 (centres undefined)
inactive: locus YAL013W, strain DEP1, hits give low values 0.982 and 1 | locus YAL021C, strain ccr4, hits give low values 0.958 | locus YAL026C, strain drs2, hits give low values 0.996 | locus YAL030W, strain snc1, hits give low values 0.975 | locus YAL040C, strain CLN3, hits give low values 1.11 | locus YBL061C, strain skt5, hits give low values 0.991 | locus YBR009C, strain hhf1, hits give low values 0.999 | locus YBR021W, strain FUR4, hits give low values 0.975 | locus YBR023C, strain chs3, hits give low values 0.993 | locus YBR171W, strain sec66, hits give low values 0.974 | locus YBR229C, strain ROT2, hits give low values 0.978 | locus YBR231C, strain swc5, hits give low values 0.983 | locus YBR279W, strain paf1, hits give low values 0.976 | locus YCL011C, strain gbp2, hits give low values 0.97 | locus YCL016C, strain dcc1, hits give low values 0.979 | locus YCL029C, strain bik1, hits give low values 0.979 | locus YCL061C, strain MRC1 (second series), hits give low values 1 | locus YCL069W, strain vba3, hits give low values 0.985 | locus YCR088W, strain abp1, hits give low values 0.983 | locus YDL005C, strain med2, hits give low values 0.975 | locus YDL035C, strain GPR1, hits give low values 0.991 | locus YDL040C, strain nat1, hits give low values 0.967 | locus YDL074C, strain BRE1, hits give low values 0.952 | locus YDL101C, strain DUN1, hits give low values 0.984 | locus YDL134C, strain PPH21, hits give low values 0.983 | locus YDL185W, strain tfp1, hits give low values 0.998 | locus YDL192W, strain arf1, hits give low values 0.997 | locus YDR001C, strain nth1, hits give low values 0.974 | locus YDR069C, strain doa4, hits give low values 0.929 | locus YDR101C, strain arx1, hits give low values 0.967 | locus YDR137W, strain rgp1, hits give low values 1.01 | locus YDR150W, strain NUM1, hits give low values 0.997 and 1.01 | locus YDR159W, strain sac3, hits give low values 0.962 | locus YDR162C, strain NBP2, hits give low values 0.991 | locus YDR195W, strain ref2 0.96 | locus YDR297W, strain sur2, hits give low values 0.973 | locus YDR318W, strain mcm21, hits give low values 0.985 | locus YDR334W, strain swr1, hits give low values 0.956 | locus YDR335W, strain msn5, hits give low values 0.992 | locus YDR388W, hits give low values 0.99 | locus YDR392W, strain spt3, hits give low values 0.997 | locus YDR502C, strain sam2, hits give low values 0.984 | locus YEL003W, strain gim4, hits give low values 0.969 | locus YEL037C, strain rad23, hits give low values 0.981 | locus YEL061C, strain CIN8 (second series), hits give low values 0.989 | locus YEL061C, strain CIN8, hits give low values 0.994 | locus YER002W, strain NOP16, hits give low values 1.01 | locus YER015W, strain faa2, hits give low values 0.992 | locus YER016W, strain bim1, hits give low values 0.935 | locus YER110C, hits give low values 0.985 | locus YER111C, strain swi4, hits give low values 0.977 | locus YER155C, strain BEM2 (second series), hits give low values 1 | locus YER155C, strain BEM2, hits give low values 0.959 | locus YER167W, strain BCK2, hits give low values 0.992 | locus YFR010W, strain ubp6, hits give low values 0.986 | locus YGL078C, strain dbp3, hits give low values 0.987 | locus YGL086W, strain mad1, hits give low values 1 | locus YGL167C, strain pmr1, hits give low values 0.988 | locus YGL173C, strain kem1, hits give low values 0.975 | locus YGL227W, strain vid30, hits give low values 0.985 | locus YGL240W, strain doc1, hits give low values 0.995 | locus YGL248W, strain PDE1, hits give low values 0.974 | locus YGL253W, strain hxk2, hits give low values 0.991 | locus YGR078C, strain PAC10, hits give low values 0.992 and 1.01 | locus YGR135W, strain pre9, hits give low values 0.977 | locus YGR229C, strain SMI1, hits give low values 0.987 | locus YGR252W, strain gcn5, hits give low values 1.04 | locus YHR013C, strain ard1, hits give low values 0.956 | locus YHR027C, strain rpn1, hits give low values 0.952 | locus YHR030C, strain SLT2, hits give low values 0.992 and 0.989 | locus YHR079C, strain IRE1 (second series), hits give low values 0.99 | locus YHR079C, strain IRE1, hits give low values 0.99 | locus YHR094C, strain hxt1, hits give low values 0.994 | locus YHR129C, strain ARP1, hits give low values 0.986 | locus YHR142W, strain chs7, hits give low values 0.995 | locus YHR200W, strain rpn10, hits give low values 0.984 | locus YIL066C, strain RNR3, hits give low values 0.989 | locus YIL073C, strain SPO22, hits give low values 1.04 | locus YIL125W, strain kgd1, hits give low values 0.998 | locus YIR030C, strain dcg1, hits give low values 0.985 | locus YJL092W, strain hpr5, hits give low values 0.967 | locus YJL095W, strain BCK1 (second series), hits give low values 0.972 | locus YJL095W, strain BCK1, hits give low values 0.966 and 0.986 | locus YJL115W, strain asf1, hits give low values 0.941 | locus YJL129C, strain trk1, hits give low values 0.952 | locus YJL134W, strain LCB3, hits give low values 0.989 | locus YJL154C, strain vps35, hits give low values 0.955 | locus YJL164C, strain tpk1, hits give low values 0.991 | locus YJL166W, strain qcr8, hits give low values 0.973 | locus YJL168C, strain set2, hits give low values 0.993 | locus YJL187C, strain SWE1 (second series), hits give low values 0.978 | locus YJR043C, strain POL32, hits give low values 0.983 | locus YJR066W, strain TOR1, hits give low values 0.967 | locus YJR075W, strain HOC1, hits give low values 0.975 and 1.03
